# Measurements reported in PubChem BioAssay AID1159580 (chemical genetic matrix, 2015).
# The campaign covered roughly 5,500 compounds. About 2,000 (36%) were called active. About 18% were inconclusive and are not listed. This is one part of the list. Unmarked numbers belong to inactive results. No stated cut-off is given here; in the data, active means normalized growth mostly below about 0.91 (no sharp cut-off); inconclusive means no clear call, values can overlap the other calls; inactive means mostly above about 0.92.
# Assay: chemical genetic growth profiling, strain panel (AID 1159580);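 further: tested at 20 µM; growth read once vehicle control cultures reached saturation at 30 °C; 1 = growth at the plate median or of vehicle wells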
# Conditions: S. cerevisiae deletion strains, growth OD
compound,measurement,setting,value
C/C=C(/C)C(=O)OC1CCC2(C)C3CCC4C5(O)CC(O)C6(O)C(CN7CC(C)CCC7C6(C)O)C5(O)CC42OC13O (centres undefined),normalized growth,"locus YJR043C, strain POL32, stronger effect = lower value",0.845 (active)
same,normalized growth,"locus YKL009W, strain mrt4, stronger effect = lower value",0.987
same,normalized growth,"locus YKL068W, stronger effect = lower value",0.961
same,normalized growth,"locus YKL085W, strain MDH1 (second series), stronger effect = lower value",0.948
same,normalized growth,"locus YKL085W, strain MDH1, stronger effect = lower value",0.948
same,normalized growth,"locus YKL160W, strain elf1, stronger effect = lower value",1.02
same,normalized growth,"locus YKL190W, strain CNB1, stronger effect = lower value",0.979
same,normalized growth,"locus YKR001C, strain vps1, stronger effect = lower value",0.821 (active)
same,normalized growth,"locus YKR026C, strain gcn3, stronger effect = lower value",0.988
same,normalized growth,"locus YKR091W, strain srl3, stronger effect = lower value",1.01
same,normalized growth,"locus YLL001W, strain dnm1, stronger effect = lower value",0.985
same,normalized growth,"locus YLL026W, stronger effect = lower value",1
same,normalized growth,"locus YLL041C, strain sdh2, stronger effect = lower value",0.991
same,normalized growth,"locus YLR027C, strain aat2, stronger effect = lower value",1
same,normalized growth,"locus YLR039C, strain RIC1, stronger effect = lower value",0.889
same,normalized growth,"locus YLR058C, strain SHM2, stronger effect = lower value",0.949
same,normalized growth,"locus YLR102C, strain apc9, stronger effect = lower value",0.972
same,normalized growth,"locus YLR221C, strain rsa3, stronger effect = lower value",0.968
same,normalized growth,"locus YLR258W, strain gsy2, stronger effect = lower value",0.998
same,normalized growth,"locus YLR262C, strain YPT6 (second series), stronger effect = lower value",0.82 (active)
same,normalized growth,"locus YLR262C, strain YPT6, stronger effect = lower value",1
same,normalized growth,"locus YLR268W, strain sec22, stronger effect = lower value",0.938
same,normalized growth,"locus YLR320W, strain mms22, stronger effect = lower value",0.959
same,normalized growth,"locus YLR330W, strain CHS5, stronger effect = lower value",0.902 (active)
same,normalized growth,"locus YLR342W, strain FKS1 (second series), stronger effect = lower value",0.715 (active)
same,normalized growth,"locus YLR342W, strain FKS1, stronger effect = lower value",1
same,normalized growth,"locus YLR357W, strain rsc2, stronger effect = lower value",1.02
same,normalized growth,"locus YLR370C, strain arc18, stronger effect = lower value",0.994
same,normalized growth,"locus YLR371W, strain rom2, stronger effect = lower value",0.985
same,normalized growth,"locus YLR384C, strain iki3, stronger effect = lower value",0.991
same,normalized growth,"locus YLR418C, strain cdc73, stronger effect = lower value",0.705 (active)
same,normalized growth,"locus YML016C, strain PPZ1, stronger effect = lower value",0.969
same,normalized growth,"locus YML032C, strain rad52, stronger effect = lower value",0.935
same,normalized growth,"locus YML120C, strain ndi1, stronger effect = lower value",0.997
same,normalized growth,"locus YML124C, strain tub3, stronger effect = lower value",0.97
same,normalized growth,"locus YMR058W, strain fet3, stronger effect = lower value",0.993
same,normalized growth,"locus YMR078C, strain ctf18, stronger effect = lower value",0.968
same,normalized growth,"locus YMR125W, strain sto1, stronger effect = lower value",0.991
same,normalized growth,"locus YMR129W, stronger effect = lower value",1
same,normalized growth,"locus YMR205C, strain PFK2, stronger effect = lower value",0.986
same,normalized growth,"locus YMR223W, strain ubp8, stronger effect = lower value",0.957
same,normalized growth,"locus YMR231W, strain pep5, stronger effect = lower value",1
same,normalized growth,"locus YMR263W, strain SAP30, stronger effect = lower value",0.943
same,normalized growth,"locus YMR307W, strain GAS1, stronger effect = lower value",0.626
same,normalized growth,"locus YNL067W, strain RPL9B, stronger effect = lower value",0.962
same,normalized growth,"locus YNL071W, strain lat1, stronger effect = lower value",0.98
same,normalized growth,"locus YNL209W, strain ssb2, stronger effect = lower value",0.997
same,normalized growth,"locus YNL233W, strain BNI4, stronger effect = lower value",0.908
same,normalized growth,"locus YNL248C, strain rpa49, stronger effect = lower value",0.973
same,normalized growth,"locus YNL250W, strain rad50, stronger effect = lower value",0.992
same,normalized growth,"locus YNL271C, strain bni1, stronger effect = lower value",0.996
same,normalized growth,"locus YNL298W, strain CLA4, stronger effect = lower value",0.967
same,normalized growth,"locus YNL307C, strain MCK1, stronger effect = lower value",0.83 (active)
same,normalized growth,"locus YNL322C, strain KRE1 (second series), stronger effect = lower value",1.03
same,normalized growth,"locus YNL322C, strain KRE1, stronger effect = lower value",0.947
same,normalized growth,"locus YNR049C, strain mso1, stronger effect = lower value",1.02
same,normalized growth,"locus YNR052C, strain pop2, stronger effect = lower value",1.02
same,normalized growth,"locus YOL006C, strain TOP1, stronger effect = lower value",0.627
same,normalized growth,"locus YOL012C, strain htz1",0.727
same,normalized growth,"locus YOL147C, strain pex11, stronger effect = lower value",0.96
same,normalized growth,"locus YOR001W, strain rrp6, stronger effect = lower value",0.937
same,normalized growth,"locus YOR061W, strain CKA2, stronger effect = lower value",0.975
same,normalized growth,"locus YOR069W, strain VPS5, stronger effect = lower value",0.981
same,normalized growth,"locus YOR070C, strain gyp1, stronger effect = lower value",0.987
same,normalized growth,"locus YOR080W, strain dia2, stronger effect = lower value",1
same,normalized growth,"locus YOR083W, strain WHI5, stronger effect = lower value",1.03
same,normalized growth,"locus YOR106W, strain vam3, stronger effect = lower value",1.02
same,normalized growth,"locus YOR136W, strain idh2, stronger effect = lower value",0.979
same,normalized growth,"locus YOR144C, strain elg1, stronger effect = lower value",0.963
same,normalized growth,"locus YOR184W, strain ser1, stronger effect = lower value",0.815 (active)
same,normalized growth,"locus YOR265W, strain rbl2, stronger effect = lower value",0.984
same,normalized growth,"locus YOR270C, strain vph1, stronger effect = lower value",0.94
same,normalized growth,"locus YOR290C, strain snf2, stronger effect = lower value",1.03
same,normalized growth,"locus YOR316C, strain cot1, stronger effect = lower value",0.969
same,normalized growth,"locus YPL051W, strain arl3, stronger effect = lower value",1.02
same,normalized growth,"locus YPL055C, strain LGE1, stronger effect = lower value",0.877
same,normalized growth,"locus YPL078C, strain atp4, stronger effect = lower value",1.01
same,normalized growth,"locus YPL106C, strain sse1, stronger effect = lower value",1.01
same,normalized growth,"locus YPL240C, strain hsp82, stronger effect = lower value",0.988
same,normalized growth,"locus YPR119W, strain clb2, stronger effect = lower value",0.969
same,normalized growth,"locus YPR141C, strain kar3, stronger effect = lower value",0.978
same,normalized growth,"locus YPR163C, strain tif3, stronger effect = lower value",0.964
same,normalized growth,"locus YPR167C, strain met16, stronger effect = lower value",0.967
same,normalized growth,"strain wtn01, stronger effect = lower value",0.949
